Test results reported in the supplement of paper PMC10849652.
The full data set covers some 8,800 targets. This sample favours those with a hit. About 0.5% of all pairs of compound and target were hits.

These targets were tested with C1=CC2=NC=CN=C2C=C1/C=C/3\C(=O)NC(=O)S3 (assay: log2 fold change, soluble protein after heating vs DMSO (PISA); higher = thermal stabilisation; K562 lysate, 10 uM; active = over 0.2 and 3.5 SD of the protein, either way, in both replicates (recomputed)).
How it was run: (§1)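 A 30 min treatment with 10 μM compound was applied to crude K562 extract at 1 mg/mL protein in PBS pH 7.4 with 1 mM MgCl2. Heating for 3 min spanned 48°C-58°C, after which aliquots were pooled, adjusted to 0.5% NP-40 at 4°C and spun at 21,000xg for 90 min. TMTpro 16plex LC-MS/MS of the supernatant, with channel sums equalised, gave values recorded as log-two fold change in thermal stability against solvent controls, from duplicates.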

UniProt Q15418, sequence (Q15418 whole entry, looked up): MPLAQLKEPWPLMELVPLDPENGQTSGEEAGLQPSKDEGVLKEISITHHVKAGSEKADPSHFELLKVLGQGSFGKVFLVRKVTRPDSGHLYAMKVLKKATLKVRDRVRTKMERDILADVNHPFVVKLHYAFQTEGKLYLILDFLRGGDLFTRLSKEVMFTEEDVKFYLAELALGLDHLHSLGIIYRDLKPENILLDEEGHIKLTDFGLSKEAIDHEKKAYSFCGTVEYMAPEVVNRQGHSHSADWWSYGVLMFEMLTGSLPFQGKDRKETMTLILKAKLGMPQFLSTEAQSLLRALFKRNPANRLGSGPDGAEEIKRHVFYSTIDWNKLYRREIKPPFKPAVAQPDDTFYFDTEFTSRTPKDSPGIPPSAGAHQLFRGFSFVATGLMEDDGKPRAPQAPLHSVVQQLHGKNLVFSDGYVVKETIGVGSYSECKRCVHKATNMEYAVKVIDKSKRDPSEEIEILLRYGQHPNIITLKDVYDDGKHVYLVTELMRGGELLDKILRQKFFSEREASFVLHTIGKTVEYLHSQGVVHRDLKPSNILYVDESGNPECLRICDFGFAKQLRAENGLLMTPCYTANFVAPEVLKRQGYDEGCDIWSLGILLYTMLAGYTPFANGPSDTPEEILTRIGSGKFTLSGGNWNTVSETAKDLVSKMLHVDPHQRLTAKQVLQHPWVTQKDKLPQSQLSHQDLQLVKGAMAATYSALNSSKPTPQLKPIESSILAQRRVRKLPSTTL
UniProt Q13464, sequence (Q13464 whole entry, looked up): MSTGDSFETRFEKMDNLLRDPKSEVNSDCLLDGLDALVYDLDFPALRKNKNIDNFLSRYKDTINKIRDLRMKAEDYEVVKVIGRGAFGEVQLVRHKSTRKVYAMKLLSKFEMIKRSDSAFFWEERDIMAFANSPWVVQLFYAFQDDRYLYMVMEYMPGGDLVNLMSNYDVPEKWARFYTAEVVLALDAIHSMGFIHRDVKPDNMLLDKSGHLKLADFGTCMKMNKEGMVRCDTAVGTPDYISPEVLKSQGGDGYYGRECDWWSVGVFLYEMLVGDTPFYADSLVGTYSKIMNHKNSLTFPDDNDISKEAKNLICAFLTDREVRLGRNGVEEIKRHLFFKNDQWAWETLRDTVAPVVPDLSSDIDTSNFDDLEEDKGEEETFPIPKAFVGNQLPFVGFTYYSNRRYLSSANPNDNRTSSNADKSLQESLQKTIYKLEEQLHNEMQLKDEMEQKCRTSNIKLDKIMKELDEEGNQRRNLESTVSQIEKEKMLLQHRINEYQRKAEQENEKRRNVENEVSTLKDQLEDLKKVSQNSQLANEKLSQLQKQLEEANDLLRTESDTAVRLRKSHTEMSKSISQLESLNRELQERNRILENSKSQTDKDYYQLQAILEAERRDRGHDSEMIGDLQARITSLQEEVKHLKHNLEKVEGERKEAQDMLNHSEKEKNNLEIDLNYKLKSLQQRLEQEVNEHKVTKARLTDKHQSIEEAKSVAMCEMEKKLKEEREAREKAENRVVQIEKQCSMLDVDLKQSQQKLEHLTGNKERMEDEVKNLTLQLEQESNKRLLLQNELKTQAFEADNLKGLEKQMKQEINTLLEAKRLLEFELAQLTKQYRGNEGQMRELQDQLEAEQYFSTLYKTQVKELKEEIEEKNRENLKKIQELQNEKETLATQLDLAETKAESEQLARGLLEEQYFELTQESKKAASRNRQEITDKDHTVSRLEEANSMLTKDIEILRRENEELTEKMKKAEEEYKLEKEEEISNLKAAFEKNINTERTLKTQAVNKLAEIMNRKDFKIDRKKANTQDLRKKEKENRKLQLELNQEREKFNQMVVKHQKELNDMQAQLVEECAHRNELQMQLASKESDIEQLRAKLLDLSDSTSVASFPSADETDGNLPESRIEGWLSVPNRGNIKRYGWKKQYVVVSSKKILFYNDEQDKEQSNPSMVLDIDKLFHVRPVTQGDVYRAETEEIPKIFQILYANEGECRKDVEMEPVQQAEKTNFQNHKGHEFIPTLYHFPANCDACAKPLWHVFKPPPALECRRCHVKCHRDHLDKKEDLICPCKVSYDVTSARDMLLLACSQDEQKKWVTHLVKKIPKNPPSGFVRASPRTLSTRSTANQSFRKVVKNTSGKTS
UniProt P31040, sequence (P31040 whole entry, looked up): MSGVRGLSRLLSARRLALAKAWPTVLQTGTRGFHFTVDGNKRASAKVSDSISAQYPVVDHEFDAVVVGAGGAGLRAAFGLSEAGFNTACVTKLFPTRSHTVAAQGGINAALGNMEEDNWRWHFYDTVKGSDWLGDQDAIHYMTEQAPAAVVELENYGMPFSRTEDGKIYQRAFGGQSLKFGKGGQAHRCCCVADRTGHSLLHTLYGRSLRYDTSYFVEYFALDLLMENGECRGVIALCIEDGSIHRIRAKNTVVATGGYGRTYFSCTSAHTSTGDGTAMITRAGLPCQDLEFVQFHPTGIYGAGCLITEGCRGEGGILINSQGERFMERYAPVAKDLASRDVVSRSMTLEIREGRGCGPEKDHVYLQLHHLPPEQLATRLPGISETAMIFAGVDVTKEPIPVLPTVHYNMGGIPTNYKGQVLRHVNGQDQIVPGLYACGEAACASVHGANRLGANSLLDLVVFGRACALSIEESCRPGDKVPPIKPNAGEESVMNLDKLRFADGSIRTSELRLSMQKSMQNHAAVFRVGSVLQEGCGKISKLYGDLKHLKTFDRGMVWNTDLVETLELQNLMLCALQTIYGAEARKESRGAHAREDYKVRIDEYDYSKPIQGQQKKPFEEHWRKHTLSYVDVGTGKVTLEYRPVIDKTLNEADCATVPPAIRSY
UniProt Q15287, sequence (Q15287 whole entry, looked up): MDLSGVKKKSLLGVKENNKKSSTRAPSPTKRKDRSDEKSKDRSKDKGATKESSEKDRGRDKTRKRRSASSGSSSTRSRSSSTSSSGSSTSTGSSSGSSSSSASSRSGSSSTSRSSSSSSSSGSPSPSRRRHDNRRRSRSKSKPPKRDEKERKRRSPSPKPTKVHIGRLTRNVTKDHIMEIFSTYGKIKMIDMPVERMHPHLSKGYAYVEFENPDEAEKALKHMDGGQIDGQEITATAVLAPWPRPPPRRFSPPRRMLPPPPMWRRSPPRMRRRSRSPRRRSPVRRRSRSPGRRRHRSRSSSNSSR
UniProt Q9NW64, sequence (Q9NW64 whole entry, looked up): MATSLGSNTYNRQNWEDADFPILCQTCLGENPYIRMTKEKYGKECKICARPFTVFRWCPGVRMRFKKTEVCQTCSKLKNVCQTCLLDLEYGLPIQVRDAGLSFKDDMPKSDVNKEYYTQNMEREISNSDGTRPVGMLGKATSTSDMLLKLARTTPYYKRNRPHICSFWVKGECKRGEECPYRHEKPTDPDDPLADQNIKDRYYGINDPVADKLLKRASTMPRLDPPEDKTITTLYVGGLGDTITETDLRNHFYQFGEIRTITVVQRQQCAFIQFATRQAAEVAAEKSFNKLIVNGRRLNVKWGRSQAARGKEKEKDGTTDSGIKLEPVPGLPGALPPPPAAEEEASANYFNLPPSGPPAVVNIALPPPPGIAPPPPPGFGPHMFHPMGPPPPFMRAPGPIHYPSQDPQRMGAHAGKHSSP
UniProt Q9P0K7, sequence (Q9P0K7 whole entry, looked up): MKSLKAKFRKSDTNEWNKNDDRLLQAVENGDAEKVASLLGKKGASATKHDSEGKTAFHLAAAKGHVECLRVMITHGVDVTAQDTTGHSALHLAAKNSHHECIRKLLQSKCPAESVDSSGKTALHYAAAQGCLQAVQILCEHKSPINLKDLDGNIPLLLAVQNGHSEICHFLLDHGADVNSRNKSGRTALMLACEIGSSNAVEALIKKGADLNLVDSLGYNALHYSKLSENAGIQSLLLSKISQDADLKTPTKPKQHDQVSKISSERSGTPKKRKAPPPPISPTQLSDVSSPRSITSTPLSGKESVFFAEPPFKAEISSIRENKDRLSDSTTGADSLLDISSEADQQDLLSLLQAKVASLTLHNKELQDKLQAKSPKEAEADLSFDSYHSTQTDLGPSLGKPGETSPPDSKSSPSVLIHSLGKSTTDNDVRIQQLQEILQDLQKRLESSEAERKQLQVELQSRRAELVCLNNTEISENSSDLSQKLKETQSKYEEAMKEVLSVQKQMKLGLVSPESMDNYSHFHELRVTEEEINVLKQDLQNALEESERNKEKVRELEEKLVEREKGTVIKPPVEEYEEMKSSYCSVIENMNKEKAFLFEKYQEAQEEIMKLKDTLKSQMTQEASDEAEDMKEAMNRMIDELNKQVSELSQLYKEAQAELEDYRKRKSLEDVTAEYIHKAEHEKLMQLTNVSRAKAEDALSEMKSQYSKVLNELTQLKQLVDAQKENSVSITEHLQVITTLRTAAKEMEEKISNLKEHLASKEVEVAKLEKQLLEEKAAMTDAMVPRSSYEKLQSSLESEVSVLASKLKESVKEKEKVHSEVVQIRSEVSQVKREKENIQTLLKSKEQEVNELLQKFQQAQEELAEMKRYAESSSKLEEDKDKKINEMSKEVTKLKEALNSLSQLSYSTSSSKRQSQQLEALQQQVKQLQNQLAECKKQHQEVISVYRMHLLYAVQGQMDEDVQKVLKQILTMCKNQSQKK
UniProt Q8WWV3, sequence (Q8WWV3 whole entry, looked up): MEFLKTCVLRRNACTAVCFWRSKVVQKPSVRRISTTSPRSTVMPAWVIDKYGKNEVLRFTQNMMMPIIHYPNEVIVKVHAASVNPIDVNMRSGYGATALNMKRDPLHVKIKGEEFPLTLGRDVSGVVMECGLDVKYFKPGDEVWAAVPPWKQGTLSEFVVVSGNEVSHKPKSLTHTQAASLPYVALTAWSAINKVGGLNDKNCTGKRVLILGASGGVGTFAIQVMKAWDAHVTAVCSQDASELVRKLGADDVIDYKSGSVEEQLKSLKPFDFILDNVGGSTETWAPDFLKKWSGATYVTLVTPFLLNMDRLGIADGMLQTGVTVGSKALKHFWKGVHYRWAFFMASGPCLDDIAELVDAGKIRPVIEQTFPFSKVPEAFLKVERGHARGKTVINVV

Row | Target | log2 fold change
1 | RNPS1 (UniProt Q15287) | -0.005 (inactive)
2 | RAI14 isoform 2 (UniProt Q9P0K7) | 0.001 (inactive)
3 | SDHA (UniProt P31040) | 0.005 (inactive)
4 | SCCPDH (UniProt Q8NBX0) | -0.243 (inactive)
5 | RPS6KA1 (UniProt Q15418) | 0.04 (inactive)
6 | RBM22 (UniProt Q9NW64) | 0.013 (inactive)
7 | RPS26P11 (UniProt Q5JNZ5) | 0.039 (inactive)
8 | RTN4IP1 (UniProt Q8WWV3) | -0.017 (inactive)
9 | ROCK1 (UniProt Q13464) | -0.036 (inactive)
10 | RPL8 (UniProt P62917) | -0.026 (inactive)
11 | RPL36AL (UniProt Q969Q0) | -0.029 (inactive)

Each target was assayed with C1=CC=C(C=C1)C2=NC(=C(N2)C3=CC=NC=C3)C4=CC(=C(C=C4)Cl)O in the same assay as above.
How it was run: as §1

Row | Target | log2 fold change
12 | SEC62 (UniProt Q99442) | 0.036 (inactive)
13 | RPL28 (UniProt P46779) | 0.019 (inactive)
14 | SBF1 isoform 4 (UniProt O95248) | -0.027 (inactive)
15 | SEC16A isoform 5 (UniProt O15027) | -0.038 (inactive)
16 | SEH1L isoform 1 (UniProt Q96EE3) | -0.015 (inactive)
17 | RDH14 (UniProt Q9HBH5) | 0.021 (inactive)
18 | RFC3 (UniProt P40938) | 0.005 (inactive)
19 | RAB1B (UniProt Q9H0U4) | 0.005 (inactive)
20 | RRAGA (UniProt Q7L523) | -0.107 (inactive)
21 | RAB3IL1 (UniProt E9PK89) | -0.04 (inactive)
22 | RBM42 (UniProt Q9BTD8) | -0.009 (inactive)
23 | RBSN (UniProt Q9H1K0) | 0.005 (inactive)
24 | RAC2 (UniProt P15153) | 0.012 (inactive)
25 | RSU1 (UniProt Q15404) | -0.003 (inactive)
26 | RPL37A (UniProt P61513) | 0.03 (inactive)
27 | QRSL1 (UniProt Q9H0R6) | 0.002 (inactive)
28 | RBBP8 isoform 2 (UniProt Q99708) | -0.004 (inactive)

Row | Target | log2 fold change
29 | RASA2 (UniProt Q15283) | 0.018 (inactive)
30 | RIOK3 (UniProt O14730) | 0.023 (inactive)
31 | RMC1 (UniProt Q96DM3) | -0.008 (inactive)
32 | RPS6KB1 (UniProt P23443) | 0.083 (inactive)
33 | RCAN1 (UniProt P53805) | 0.008 (inactive)
34 | RNF40 (UniProt O75150) | 0.003 (inactive)
35 | RNPS1 (UniProt Q15287) | -0.006 (inactive)
36 | RAI14 isoform 2 (UniProt Q9P0K7) | 0.021 (inactive)
37 | SDHA (UniProt P31040) | -0.005 (inactive)
38 | SCCPDH (UniProt Q8NBX0) | 0.052 (inactive)
39 | RPS6KA1 (UniProt Q15418) | 0.13 (inactive)
40 | RBM22 (UniProt Q9NW64) | -0.034 (inactive)
41 | RPS26P11 (UniProt Q5JNZ5) | 0.005 (inactive)
42 | RTN4IP1 (UniProt Q8WWV3) | -0.003 (inactive)
43 | ROCK1 (UniProt Q13464) | -0.004 (inactive)
44 | RPL8 (UniProt P62917) | 0.007 (inactive)
45 | RPL36AL (UniProt Q969Q0) | 0.029 (inactive)

The targets below were run with C1=CC=C2C(=C1)C3=NNC4=CC=CC(=C43)C2=O in the same assay as above.
How it was run: as §1

Row | Target | log2 fold change
46 | SEC62 (UniProt Q99442) | -0.022 (inactive)
47 | RPL28 (UniProt P46779) | 0.016 (inactive)
48 | SBF1 isoform 4 (UniProt O95248) | -0.029 (inactive)
49 | SEC16A isoform 5 (UniProt O15027) | -0.085 (inactive)
50 | SEH1L isoform 1 (UniProt Q96EE3) | -0.012 (inactive)
51 | RDH14 (UniProt Q9HBH5) | 0.024 (inactive)
52 | RFC3 (UniProt P40938) | -0.027 (inactive)
53 | RAB1B (UniProt Q9H0U4) | -0.008 (inactive)
54 | RRAGA (UniProt Q7L523) | -0.008 (inactive)
55 | RAB3IL1 (UniProt E9PK89) | 0.093 (inactive)
56 | RBM42 (UniProt Q9BTD8) | -0.05 (inactive)
57 | RBSN (UniProt Q9H1K0) | 0.043 (inactive)
58 | RAC2 (UniProt P15153) | 0.034 (inactive)
59 | RSU1 (UniProt Q15404) | 0.017 (inactive)
60 | RPL37A (UniProt P61513) | 0.064 (inactive)
61 | QRSL1 (UniProt Q9H0R6) | 0.116 (inactive)
62 | RBBP8 isoform 2 (UniProt Q99708) | -0.019 (inactive)

Row | Target | log2 fold change
63 | RASA2 (UniProt Q15283) | -0.069 (inactive)
64 | RIOK3 (UniProt O14730) | 0.092 (inactive)
65 | RMC1 (UniProt Q96DM3) | -0.054 (inactive)
66 | RPS6KB1 (UniProt P23443) | 0.322 (active)
67 | RCAN1 (UniProt P53805) | 0.045 (inactive)
68 | RNF40 (UniProt O75150) | -0.04 (inactive)
69 | RNPS1 (UniProt Q15287) | 0.027 (inactive)
70 | RAI14 isoform 2 (UniProt Q9P0K7) | 0.02 (inactive)
71 | SDHA (UniProt P31040) | 0.025 (inactive)
72 | SCCPDH (UniProt Q8NBX0) | 0.185 (inactive)
73 | RPS6KA1 (UniProt Q15418) | 0.509 (active)
74 | RBM22 (UniProt Q9NW64) | -0.021 (inactive)
75 | RPS26P11 (UniProt Q5JNZ5) | -0.046 (inactive)
76 | RTN4IP1 (UniProt Q8WWV3) | 0.022 (inactive)
77 | ROCK1 (UniProt Q13464) | -0.041 (inactive)
78 | RPL8 (UniProt P62917) | 0.109 (inactive)
79 | RPL36AL (UniProt Q969Q0) | 0.048 (inactive)
